Data published in PubChem BioAssay (EPA / NIEHS).
Values joined by “and” are separate entries in the source; they are usually repeats but may differ in a detail not shown here. Equal entries are not always repeated. Inconclusive results are not listed. Active and inactive are the calls of the source. Rule for the calls, unless noted: active = hit-call score of the fitted dose curve at least 0.9, where 1 is the maximum; inactive = score below 0.9.

Legend:
[1] = ATG_TCF_b_cat_CIS: Attagene CIS-FACTORIAL HepG2 Assay for human T-Cell-Factor with beta-catenin (TCF/b-cat) (AID 2282965); conditions: HepG2 TCF/beta-catenin cis-reporter transcription, actives raise or lower the signal
How it was run: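 Cells of the HepG2 line carry transiently transfected reporter units whose promoters respond to endogenous factors. Twenty-four hours post-dosing, reporter mRNA induction is measured by fluorescent RT-PCR and capillary electrophoresis, with DMSO as baseline.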

[2] = ATG_TAL_CIS: Attagene CIS-FACTORIAL HepG2 Assay for human TAL Basal Promoter (AID 2282966); conditions: HepG2 Attagene cis-factorial TAL promoter reporter; actives raise or lower the signal;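 note: background control endpoint measuring basal TAL promoter reporter mRNA not a specific factor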
How it was run: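 Fluorescence of labelled reporter cDNA fragments, resolved by capillary electrophoresis, gave the readout. Human HepG2 liver cells carried transiently transfected cis-element reporter units and were treated for 24 hours; activity was fitted bidirectionally against DMSO.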

[3] = ATG_TGFb_CIS: Attagene CIS-FACTORIAL HepG2 Assay for human Transforming Growth Factor (TGF) (AID 2282967); conditions: HepG2 Attagene CIS TGFb reporter, mRNA transcription; actives raise or lower the signal
How it was run: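 Transient MRTU transfection of HepG2 (FuGene 6). Dose 24 h. TriZol RNA, oligo(dT) RT, PCR, 6-FAM primer extension, HpaI cut, CE. Bidirectional fit, DMSO = baseline.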

[4] = ATG_VDRE_CIS: Attagene CIS-FACTORIAL HepG2 Assay for human Vitamin D Receptor Element (VDRE) (AID 2282968); conditions: HepG2 VDRE cis-reporter transcription, actives raise or lower the signal
How it was run: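 Cell-based multiplexed reporter format in human liver HepG2 cells, 24 h post-dose. Fluorescence from capillary electrophoresis of reporter cDNA gives the signal, with DMSO as negative control and baseline.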

[5] = biological target: Nuclear receptor subfamily 1 group I member 3 (Homo sapiens) (UniProt Q14994); experiment: ATG_CAR_TRANS: Attagene TRANS-FACTORIAL HepG2 Assay for human Constitutive Androstane Receptor (CAR) (AID 2282969; active = hit-call score of the fitted dose curve at least 0.9, where 1 is the maximum;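 note: activators raise reporter mRNA above DMSO so AC50 marks induction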); conditions: HepG2 Attagene TRANS-FACTORIAL CAR reporter
Nuclear receptor subfamily 1 group I member 3 (Homo sapiens), sequence (Q14994 whole entry, looked up, the tested form may be a part): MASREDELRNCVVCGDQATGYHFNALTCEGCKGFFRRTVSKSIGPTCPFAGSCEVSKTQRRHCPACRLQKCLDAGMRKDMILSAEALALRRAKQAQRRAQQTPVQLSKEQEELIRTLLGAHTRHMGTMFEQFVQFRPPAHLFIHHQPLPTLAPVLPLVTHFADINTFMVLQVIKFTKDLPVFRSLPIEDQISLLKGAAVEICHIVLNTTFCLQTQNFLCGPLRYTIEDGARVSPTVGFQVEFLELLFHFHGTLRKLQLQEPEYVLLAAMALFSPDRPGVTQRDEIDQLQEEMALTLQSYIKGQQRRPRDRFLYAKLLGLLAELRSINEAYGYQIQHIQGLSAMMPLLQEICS
How it was run: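 HepG2 cells transiently transfected with GAL4-UAS reporter units; TRANS format reads activity of exogenous chimeric NR-Gal4 protein. After 24 h dosing, reporter mRNA quantified by RT-PCR, 6-FAM labelling and capillary electrophoresis; gain of signal fitted against DMSO.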

[6] = biological target: Estrogen receptor (Homo sapiens) (UniProt P03372); experiment: ATG_ERa_TRANS: Attagene TRANS-FACTORIAL HepG2 Assay for human Estrogen Receptor alpha (ERa) (AID 2282970; active = hit-call score of the fitted dose curve at least 0.9, where 1 is the maximum); conditions: HepG2 Attagene TRANS ERa GAL4 reporter, mRNA
Estrogen receptor (Homo sapiens), sequence (P03372 whole entry, looked up, the tested form may be a part): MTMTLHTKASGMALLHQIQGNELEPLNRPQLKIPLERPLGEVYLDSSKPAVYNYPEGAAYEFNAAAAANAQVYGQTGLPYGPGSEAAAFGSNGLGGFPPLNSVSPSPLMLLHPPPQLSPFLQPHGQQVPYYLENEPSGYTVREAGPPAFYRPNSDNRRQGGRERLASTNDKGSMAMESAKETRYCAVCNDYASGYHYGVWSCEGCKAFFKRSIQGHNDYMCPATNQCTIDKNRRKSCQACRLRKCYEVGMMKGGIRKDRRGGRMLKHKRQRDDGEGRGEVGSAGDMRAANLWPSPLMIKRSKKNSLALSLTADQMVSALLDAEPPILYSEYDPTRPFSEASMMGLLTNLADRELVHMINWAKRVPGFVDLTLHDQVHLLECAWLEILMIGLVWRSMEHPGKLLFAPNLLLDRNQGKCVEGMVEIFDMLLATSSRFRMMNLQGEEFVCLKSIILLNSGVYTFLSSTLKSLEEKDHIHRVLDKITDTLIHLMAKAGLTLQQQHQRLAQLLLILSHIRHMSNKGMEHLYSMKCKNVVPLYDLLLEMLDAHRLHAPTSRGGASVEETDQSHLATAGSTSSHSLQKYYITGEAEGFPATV
How it was run: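 Human liver HepG2, transient transfection of multiple GAL4-UAS reporter units; TRANS format (exogenous NR-Gal4 chimera). 24 h dosing. Readout: reporter mRNA, RT-PCR, 6-FAM primer extension, HpaI digest, capillary electrophoresis. Positive direction vs DMSO.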

[7] = biological target: Steroid hormone receptor ERR1 (Homo sapiens) (UniProt P11474); experiment: ATG_ERRa_TRANS: Attagene TRANS-FACTORIAL HepG2 Assay for human Estrogen-Related Receptor alpha (ERRa) (AID 2282971; active = hit-call score of the fitted dose curve at least 0.9, where 1 is the maximum); conditions: HepG2 Attagene TRANS reporter, ERRa transactivation
Steroid hormone receptor ERR1 (Homo sapiens), sequence (P11474 whole entry, looked up, the tested form may be a part): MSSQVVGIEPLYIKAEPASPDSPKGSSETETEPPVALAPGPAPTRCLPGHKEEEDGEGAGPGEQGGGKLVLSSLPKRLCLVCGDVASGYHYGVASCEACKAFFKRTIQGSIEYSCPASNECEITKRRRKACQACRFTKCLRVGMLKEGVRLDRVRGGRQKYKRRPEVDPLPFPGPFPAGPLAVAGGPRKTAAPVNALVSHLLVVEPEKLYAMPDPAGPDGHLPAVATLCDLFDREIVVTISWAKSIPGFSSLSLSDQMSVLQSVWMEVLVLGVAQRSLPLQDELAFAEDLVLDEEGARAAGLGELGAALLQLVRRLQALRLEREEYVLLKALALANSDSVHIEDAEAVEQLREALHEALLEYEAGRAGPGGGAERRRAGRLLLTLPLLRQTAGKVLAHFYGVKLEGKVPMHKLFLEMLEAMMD
How it was run: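 Reporter transcript induction was quantified by RT-PCR and capillary electrophoresis of FAM-labelled, HpaI-cut products after 24 h treatment of HepG2 cells carrying transiently transfected GAL4-UAS reporter units and an exogenous ERRa-Gal4 fusion; activity scored as increase over DMSO.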

[8] = biological target: X-box-binding protein 1 (Homo sapiens) (UniProt P17861); experiment: ATG_Xbp1_CIS: Attagene CIS-FACTORIAL HepG2 Assay for human X-box Binding Protein 1 (XBP1) (AID 2282972); conditions: HepG2 XBP1 cis-element reporter, Attagene multiplex; actives raise or lower the signal
X-box-binding protein 1 (Homo sapiens), sequence (P17861 whole entry, looked up): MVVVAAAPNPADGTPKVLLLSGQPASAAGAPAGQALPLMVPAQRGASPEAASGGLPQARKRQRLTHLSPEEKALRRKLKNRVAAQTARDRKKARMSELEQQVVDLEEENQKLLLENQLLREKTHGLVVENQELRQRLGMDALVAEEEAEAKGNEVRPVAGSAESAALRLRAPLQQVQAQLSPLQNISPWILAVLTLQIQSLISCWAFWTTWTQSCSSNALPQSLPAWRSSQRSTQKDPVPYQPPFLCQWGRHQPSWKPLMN
How it was run: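 HepG2, transient MRTU transfection (cis-promoter driven), 24 h compound exposure. Total RNA → oligo(dT) RT → PCR → 6-FAM labeling → HpaI cut → CE. Bidirectional fit vs DMSO.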

[9] = ATG_M_19_TRANS: Attagene TRANS-FACTORIAL HepG2 Assay for M19 Transcription Factor (Internal Marker) (AID 2282974; active = hit-call score of the fitted dose curve at least 0.9, where 1 is the maximum); conditions: HepG2 Attagene TRANS-FACTORIAL M19 internal marker reporter
How it was run: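 Multiplexed TRANS format: HepG2 liver cells bearing transient GAL4-UAS reporter units, chemical treatment 24 h, reporter transcripts quantified by RT-PCR plus capillary electrophoresis. DMSO defines baseline.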

[10] = ATG_GAL4_TRANS: Attagene TRANS-FACTORIAL HepG2 Assay for GAL4 (Internal Marker) (AID 2282976; active = hit-call score of the fitted dose curve at least 0.9, where 1 is the maximum); conditions: HepG2 Attagene TRANS GAL4 internal marker reporter
How it was run: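 First, HepG2 cells were transfected with reporter units under GAL4-UAS control. Next, they were treated with chemical for 24 h. Finally, RNA was reverse-transcribed, PCR-amplified, FAM-labelled and resolved by capillary electrophoresis, with induction scored against DMSO.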

Measured: AC50

O=C(Cl)C(F)(F)C(F)(F)C(F)(F)C(F)(F)C(F)(F)C(F)(F)C(F)(F)C(F)(F)F
active: [1] 33.4 µM | [4] 52.2 µM | [6] 25.5 µM | [8] 41.9 µM
inactive: [2] | [3] | [5] | [7]

FC(F)(F)C(F)(F)C(F)(F)C(F)(F)C(F)(F)C(F)(F)C(F)(F)C(F)(F)F
inactive: all assays above

CNC(=S)NC
inactive: [2] | [3] | [4] | [5] | [8]
active: [6] 25.9 µM

O=S(=O)(O)C(F)(F)C(F)(F)C(F)(F)C(F)(F)C(F)(F)C(F)(F)C(F)(F)F
active: [3] 148 µM and 81.5 µM | [6] 43.3 µM and 58.7 µM
not listed: [1]
inactive: all other assays above

O=C(OCCOCCOCCOC(=O)c1ccccc1)c1ccccc1
active: [6] 2 µM
not listed: [1] | [7] | [9]
inactive: all other assays above

C=CC/C=C/C/C=C/C/C=C/C
not listed: [1] | [9] | [10]
inactive: all other assays above

C=CC(=O)OCC(F)(F)C(F)(F)C(F)(F)C(F)(F)C(F)(F)C(F)(F)C(F)(F)F
active: [6] 15.6 µM
not listed: [1] | [7]
inactive: all other assays above

FC(F)(Br)C(F)(F)C(F)(F)C(F)(F)C(F)(F)C(F)(F)Br
active: [6] 7.26 µM
not listed: [1] | [7] | [9]
inactive: all other assays above

OCC(F)(F)C(F)(F)C(F)(F)F
not listed: [1] | [6] | [9]
inactive: all other assays above

O=C(O)C(F)(F)C(F)(F)C(F)F
not listed: [1] | [7]
inactive: all other assays above

O=C(O)C(F)(OC(F)(F)C(F)(OC(F)(F)C(F)(OC(F)(F)C(F)(F)C(F)(F)F)C(F)(F)F)C(F)(F)F)C(F)(F)F (stereo not drawn)
not listed: [1] | [7] | [10]
inactive: all other assays above

CC/C=C\CCOC(=O)c1ccccc1
not listed: [1] | [9]
inactive: all other assays above

O=P(O)(O)OCCC(F)(F)C(F)(F)C(F)(F)C(F)(F)C(F)(F)C(F)(F)F
active: [3] 70.1 µM | [6] 10.4 µM
not listed: [1] | [9]
inactive: all other assays above

Cc1ccc(S(=O)(=O)OCC(F)(F)C(F)(F)C(F)(F)C(F)(F)C(F)(F)C(F)F)cc1
not listed: [1] | [7] | [9]
inactive: all other assays above

FC(F)(F)C(F)(F)C(F)(F)CI
not listed: [1] | [9] | [10]
inactive: all other assays above

O=C(O)C(F)(F)C(F)(F)C(F)(F)C(F)(F)F
not listed: [1] | [9]
inactive: all other assays above

Cc1cccc(N(C)C)c1
not listed: [1] | [9]
inactive: all other assays above

OCC(F)(F)C(F)(F)C(F)(F)C(F)(F)C(F)(F)C(F)(F)F
active: [2] 239 µM
not listed: [1] | [7] | [9]
inactive: all other assays above

COC(=O)CCC(F)(F)C(F)(F)C(F)(F)C(F)(F)F
active: [6] 5.85 µM
not listed: [1] | [7] | [9]
inactive: all other assays above

Oc1ccc(Nc2ccccc2)cc1
active: [4] 56.3 µM | [6] 5.96 µM
not listed: [1] | [9]
inactive: all other assays above

Nc1ccc(S(=O)(=O)Nc2nccs2)cc1
not listed: [1] | [5]
inactive: all other assays above

O=C(O)C(F)(F)C(F)(F)C(F)(F)C(F)(F)C(F)(F)C(F)(F)C(F)(F)C(F)(F)C(F)(F)C(F)(F)C(F)(F)C(F)(F)C(F)(F)F
not listed: [1] | [9]
inactive: all other assays above

CCc1c(Br)c(Br)c(Br)c(Br)c1Br
not listed: [1] | [9] | [10]
inactive: all other assays above

O=C(O)C(F)(F)C(F)(F)C(F)(F)F
active: [6] 108 µM
not listed: [1] | [9]
inactive: all other assays above

OCC(F)(F)C(F)(F)C(F)(F)C(F)F
not listed: [1] | [5] | [9]
inactive: all other assays above

O=C(O)C(F)(F)C(F)(F)F
not listed: [1]
inactive: all other assays above

CCCCCC=O
not listed: [1] | [9]
inactive: all other assays above

C=C(C)C(=O)OCC(F)(F)C(F)(F)C(F)(F)C(F)(F)C(F)(F)C(F)(F)C(F)(F)F
active: [6] 10.5 µM
not listed: [1]
inactive: all other assays above

CC/C=C\CCOC(C)=O
not listed: [1] | [9]
inactive: all other assays above

CCCCCCS
not listed: [1] | [7] | [9]
inactive: all other assays above

CCCCNc1ccccc1
not listed: [1] | [7] | [9]
inactive: all other assays above

CC(=O)Nc1ccc(N=Nc2cc(C)ccc2O)cc1
active: [3] 11.6 µM | [4] 13.6 µM
inactive: [2] | [5] | [6] | [7] | [8]

Cc1cc(C)cc(O)c1
not listed: [1] | [5] | [9]
inactive: all other assays above

O=C(O)C(F)(F)C(F)(F)OC(F)(F)F
not listed: [1] | [9]
inactive: all other assays above

O=C(O)C(F)(F)C(F)(F)C(F)(F)C(F)(F)C(F)(F)C(F)(F)C(F)(F)C(F)(F)C(F)(F)C(F)F
active: [6] 24.6 µM
not listed: [1] | [9]
inactive: all other assays above

Nc1ccc([N+](=O)[O-])cc1O
not listed: [1] | [7]
inactive: all other assays above

CCO[Si](CCC(F)(F)C(F)(F)C(F)(F)C(F)(F)C(F)(F)C(F)(F)F)(OCC)OCC
not listed: [1] | [5] | [9]
inactive: all other assays above
